Screens from PubChem.
M1 antag: blocks human M1 muscarinic receptor. P11229. hit rate 1.3% among 360,000. AID 588852. inhibition, % at 3 µM. CHO-K1 hM1, Fluo-8 calcium fluorescence, ACh EC80 antagonist;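 active means percent inhibition above its own plate's cutoff, namely the mean of that plate's compound wells plus 3 SD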;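 further: peak over basal fluorescence ratio during 140 s after agonist addition; 0% = ACh EC80 plus DMSO and 100% = DMSO alone without agonist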
Target sequence (P11229 whole entry, looked up): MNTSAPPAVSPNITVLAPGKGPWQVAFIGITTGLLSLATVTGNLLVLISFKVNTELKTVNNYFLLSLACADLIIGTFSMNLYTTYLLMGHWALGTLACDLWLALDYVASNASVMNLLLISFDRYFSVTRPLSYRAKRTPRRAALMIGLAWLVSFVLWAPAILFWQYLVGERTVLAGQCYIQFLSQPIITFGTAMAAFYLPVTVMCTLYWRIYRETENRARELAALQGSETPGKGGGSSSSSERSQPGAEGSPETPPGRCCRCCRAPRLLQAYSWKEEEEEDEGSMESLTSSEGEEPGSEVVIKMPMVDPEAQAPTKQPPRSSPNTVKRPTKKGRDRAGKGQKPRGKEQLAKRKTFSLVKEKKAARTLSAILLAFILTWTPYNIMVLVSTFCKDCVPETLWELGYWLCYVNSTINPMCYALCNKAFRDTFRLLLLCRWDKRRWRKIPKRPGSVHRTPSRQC
M1 ag parental: counter-screen for M1 agonists: effect in parental CHO-K1 cells. Fluo-8 calcium fluorescence; scaled to maximal ATP response, vehicle zero. activation, % at 3 µM. hit rate 0.48% among 360,000. AID 602248; in the data active means activation above about 15%;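 further: untransfected CHO-K1 host cells lacking M1 receptor as counterscreen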
CHRM1 agonist: agonists of human M1 muscarinic receptor; CHO-K1 hM1, Fluo-8 calcium fluorescence, agonist mode; 0% DMSO, 100% acetylcholine EC100; activation, % at 3 µM; hit rate 0.33% among 360,000; AID 588814;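 active means activation above the run's mean compound activation plus 3 SD, cut at about 16% in these data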;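 further: peak over basal fluorescence ratio within a 140 s kinetic read after compound addition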
CHO-K1 Ca antag: nonselective inhibitor or artifact in parental CHO-K1 cells. ATP-induced calcium, Fluo-8 fluorescence. inhibition, % at 3 µM. hit rate 0.6% among 360,000. AID 602250;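 active means inhibition above a per-plate cutoff, the plate's mean sample inhibition plus 3 SD, cut at about 24% in these data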;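 further: 0% = DMSO plus EC80 ATP and 100% = DMSO alone without ATP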
CHRM1 PAM: human CHRM1 positive allosteric modulation; P11229; CHO-K1 hM1, Fluo-8 calcium fluorescence, ACh EC20; 0% = ACh EC20, 100% = maximal ACh; activation, % at 3 µM; hit rate 0.088% among 360,000; AID 588819; in the data active means activation above about 19%, passing the limit was not always enough
CHO-K1 Ca PAM: counter-screen for M1 PAMs: effect in parental CHO-K1 cells; ATP EC20, Fluo-8 calcium fluorescence; 0% at ATP EC20, 100% at ATP max; activation, % at 3 µM; hit rate 0.02% among 360,000;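 active means activation above the run cutoff, the mean activation of all test compounds plus 3 SD, cut at about 40% in these data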;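 further: peak over basal fluorescence ratio in a 140 s read after ATP addition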
* hit, by the source's call. A selection: hits, their analogues and other compounds. The true share with any hit is near 2.4%.

Results for O=C(Nc1ccccc1C(F)(F)F)N1CCN(C(c2ccccc2)c2ccccc2)CC1 ?
M1 antag: 44*; M1 ag parental: 1; CHRM1 agonist: -6; CHO-K1 Ca antag: 1; CHRM1 PAM: -25; CHO-K1 Ca PAM: 12

What do the screens show for `Cc1cc(C)cc(NC(=O)CSCc2cc(=O)n3ccsc3n2)c1`?
M1 antag: -7; M1 ag parental: 1; CHRM1 agonist: -3; CHO-K1 Ca antag: 3; CHRM1 PAM: 11; CHO-K1 Ca PAM: 12

What do the screens show for `C[C@@H]1CN([C@H](C)CO)C(=O)CCCn2nncc2CO[C@@H]1CN(C)C(=O)c1ccc(N2CCN(C)CC2)cc1`?
M1 antag: 2; M1 ag parental: 0; CHRM1 agonist: -8; CHO-K1 Ca antag: -10; CHRM1 PAM: -3; CHO-K1 Ca PAM: 19

What do the screens show for `O=c1[nH]ccc2c(O)cccc12`?
M1 antag: -22; M1 ag parental: 0; CHRM1 agonist: 27*; CHO-K1 Ca antag: 2; CHRM1 PAM: -10; CHO-K1 Ca PAM: 7

How did OC(C#CCN1CCCCCC1)(c1ccccc1)c1cccnc1 (stereo not drawn) do in these assays?
M1 antag: 99*; M1 ag parental: 4; CHRM1 agonist: -5; CHO-K1 Ca antag: -13; CHRM1 PAM: -26; CHO-K1 Ca PAM: 14

How did NC(=O)c1ccsc1NC(=O)COC(=O)COc1ccccc1[N+](=O)[O-] do in these assays?
M1 antag: 7; M1 ag parental: 15; CHRM1 agonist: 4; CHO-K1 Ca antag: -2; CHRM1 PAM: -6; CHO-K1 Ca PAM: 5

What do the screens show for `CCc1cc(=O)oc2cc(C)cc(OCC(=O)NCc3ccncc3)c12`?
M1 antag: 5; M1 ag parental: 1; CHRM1 agonist: -2; CHO-K1 Ca antag: -7; CHRM1 PAM: 0; CHO-K1 Ca PAM: 3

What do the screens show for `Brc1ccc(C2=CC(c3cccs3)n3ncnc3N2)cc1` (stereo not drawn)?
M1 antag: 18; M1 ag parental: 33*; CHRM1 agonist: 28*; CHO-K1 Ca antag: 2; CHRM1 PAM: -13; CHO-K1 Ca PAM: -10

Results for O=C(NNC(=O)c1ccccc1F)c1ccc(-n2cncn2)c([N+](=O)[O-])c1 ?
M1 antag: 36*; M1 ag parental: 0; CHRM1 agonist: 1; CHO-K1 Ca antag: 18; CHRM1 PAM: -12; CHO-K1 Ca PAM: -14

What do the screens show for `CC1CCCCN1CCNC(=O)c1ccc2c(c1)N(Cc1ccccc1F)C(=O)c1ccccc1S2=O` (stereo not drawn)?
M1 antag: 48*; M1 ag parental: 4; CHRM1 agonist: -3; CHO-K1 Ca antag: -16; CHRM1 PAM: -18; CHO-K1 Ca PAM: 27

How did C[C@H](CO)N1C[C@H](C)[C@@H](CN(C)S(=O)(=O)c2ccccc2)Oc2ccc(NC(=O)NC3CCCCC3)cc2C1=O do in these assays?
M1 antag: 39*; M1 ag parental: 0; CHRM1 agonist: -11; CHO-K1 Ca antag: 7; CHRM1 PAM: -31; CHO-K1 Ca PAM: -11

What do the screens show for `O=C(CN1C(=O)S/C(=C\C=C\c2ccccc2)C1=O)Nc1ccccc1C(=O)O`?
M1 antag: -17; M1 ag parental: 1; CHRM1 agonist: -4; CHO-K1 Ca antag: -6; CHRM1 PAM: 10; CHO-K1 Ca PAM: 17

How did COc1ccc(-c2nc3c4ccccc4ccn3c2Cc2ccc(C)cc2)cc1OC do in these assays?
M1 antag: -19; M1 ag parental: 0; CHRM1 agonist: -6; CHO-K1 Ca antag: -6; CHRM1 PAM: -3; CHO-K1 Ca PAM: -9

Results for O=C(CN(Cc1ccc(Br)cc1)S(=O)(=O)c1ccccc1)NCC1CCCO1 (stereo not drawn) ?
M1 antag: -11; M1 ag parental: 1; CHRM1 agonist: 0; CHO-K1 Ca antag: 1; CHRM1 PAM: 14; CHO-K1 Ca PAM: -23

What do the screens show for `Oc1ccc(Cl)cc1C1=NNC(c2cccs2)C1` (stereo not drawn)?
M1 antag: 0; M1 ag parental: 1; CHRM1 agonist: -1; CHO-K1 Ca antag: 1; CHRM1 PAM: 0; CHO-K1 Ca PAM: 10

Results for COc1ccc(Cn2c(C(F)(F)F)ccc(C(N)=O)c2=O)cc1 ?
M1 antag: -5; M1 ag parental: 2; CHRM1 agonist: -6; CHO-K1 Ca antag: -12; CHRM1 PAM: 4; CHO-K1 Ca PAM: 20

How did N#C/C(=C/c1ccc(N2CCCCC2)o1)C(=O)Nc1ccc(Cl)cc1 do in these assays?
M1 antag: 68*; M1 ag parental: 79*; CHRM1 agonist: 102*; CHO-K1 Ca antag: 36*; CHRM1 PAM: -32; CHO-K1 Ca PAM: -1

What do the screens show for `COc1ccccc1CN(C)C(=O)c1cc(C)nc2ccccc12`?
M1 antag: -4; M1 ag parental: 4; CHRM1 agonist: -2; CHO-K1 Ca antag: -9; CHRM1 PAM: 0; CHO-K1 Ca PAM: 12

What do the screens show for `CC(CC(=O)N1CCN(c2cccc(Cl)c2)CC1)S(=O)(=O)c1ccc2c(c1)NC(=O)CO2` (stereo not drawn)?
M1 antag: 66*; M1 ag parental: 3; CHRM1 agonist: 4; CHO-K1 Ca antag: 0; CHRM1 PAM: -21; CHO-K1 Ca PAM: -15

How did O=C1c2ccccc2C(=O)N1CC(=O)N1c2ccccc2Sc2ccc(C(F)(F)F)cc21 do in these assays?
M1 antag: 1; M1 ag parental: 0; CHRM1 agonist: -1; CHO-K1 Ca antag: 3; CHRM1 PAM: 2; CHO-K1 Ca PAM: -6

What do the screens show for `O=[N+]([O-])c1ccc(N/N=C2\CC3CC=CC23)c([N+](=O)[O-])c1` (stereo not drawn)?
M1 antag: 14; M1 ag parental: 9; CHRM1 agonist: -4; CHO-K1 Ca antag: 12; CHRM1 PAM: -5; CHO-K1 Ca PAM: 2

What do the screens show for `Cc1cc(NC(=O)CCCn2nc([N+](=O)[O-])c(Br)c2C)no1`?
M1 antag: 6; M1 ag parental: 3; CHRM1 agonist: -4; CHO-K1 Ca antag: 8; CHRM1 PAM: -1; CHO-K1 Ca PAM: 3

What do the screens show for `Cc1ccc(S(=O)(=O)NCc2ccc(C(=O)NCCN(Cc3ccccc3)C(C)C)cc2)cc1`?
M1 antag: 68*; M1 ag parental: 6; CHRM1 agonist: -6; CHO-K1 Ca antag: -6; CHRM1 PAM: -23; CHO-K1 Ca PAM: 8

Results for CCOC(=O)C1CCCN(c2c(C(=O)c3ccccc3)cnc3ccccc23)C1 (stereo not drawn) ?
M1 antag: 30*; M1 ag parental: 4; CHRM1 agonist: 38*; CHO-K1 Ca antag: 14; CHRM1 PAM: -23; CHO-K1 Ca PAM: 9

How did Cc1ccc2cc(CN(Cc3cccs3)Cc3nnnn3CC3CCCO3)c(=O)[nH]c2c1C (stereo not drawn) do in these assays?
M1 antag: 0; M1 ag parental: 0; CHRM1 agonist: -5; CHO-K1 Ca antag: 24*; CHRM1 PAM: -1; CHO-K1 Ca PAM: -3
